# Measured values reported in PubChem BioAssay (Tox21).
# Inconclusive results are not listed. Values without a mark were called inactive. The source made the active and inactive calls. Calls come from the whole dose curve; as a rule, active = well fitted cell-killing curve with a large enough effect in the repeat runs; inconclusive = weak or mixed curves, or effect the other way; inactive = flat fitted curve, though single readings scatter.
# Assay: cAMP Responsive Elements (CRE) small molecule agonists, cell-based qHTS assay: qHTS cell viability counter screen (AID 2060914); note: nearly all actives have a fitted effect of over 50% in size
# Settings: CRE-bla HEK293T viability, CellTiter-Glo luminescence, 5 h; series mostly up to 92.4 µM; activity change, negative = cytotoxicity: at the top concentration
# In short: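 CRE-bla HEK293T cells in 10% dialyzed FBS medium were exposed to compounds for 3 h at 37C after 18 h plating. CellTiter-Glo was then added in the same wells, and luminescence was read after 30 min at room temperature.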
# % is set by controls: 0 for no effect and ±100 for the full control effect; potency is the fitted concentration of half-maximal effect.
SMILES,Potency,"activity change, negative = cytotoxicity"
CC1(C)O[C@@H]2[C@@H](CO[C@@]3(COS(N)(=O)=O)OC(C)(C)O[C@@H]23)O1,inactive,–
CCCOC(C)=O,–,-15%
CC1=CC[C@@H]2C[C@H]1C2(C)C,–,-0.0766% [at 18.9 µM]
CC(C(=O)O)c1ccc2c(c1)CC(=O)c1ccccc1S2 (stereo not given),–,4.34% [at 42.5 µM]
CCC(=O)OC,–,4.11%
C=C(C)[C@@H]1CCC2=CC(=O)C[C@@H](C)[C@]2(C)C1,–,-0.0716%
O=C(O)C1(C(=O)O)CCC1.[NH2-].[NH2-].[Pt+2],–,5.81% [at 42.5 µM]
C/C(=N\[Si](C)(C)C)O[Si](C)(C)C,–,14.4%
O=C(NCC1CN(c2ccc(N3CCOCC3=O)cc2)C(=O)O1)c1ccc(Cl)s1 (stereo not given),–,-12.9% [at 42.5 µM]
COc1c(C)c2c(c(O)c1C/C=C(\C)CCC(=O)O)C(=O)OC2,–,-1.03% [at 42.5 µM]
CCN1CCOCC1,–,-0.898%
CC(C)NCC(O)COc1ccc(CC(N)=O)cc1 (stereo not given),–,-10.5%
NCc1ccccc1,–,0.683%
NC(=O)c1ccc([N+](=O)[O-])cc1,–,9.66%
C/C(C=O)=C\c1ccccc1,–,-7.37%
C[C@@H](c1ncncc1F)C(O)(Cn1cncn1)c1ccc(F)cc1F (stereo not given in full),–,9.59% [at 42.5 µM]
C/C=C(/C(=C/C)c1ccc(O)cc1)c1ccc(O)cc1,–,-1.19% [at 42.5 µM]
CC(c1cc(C(C)(C)C)cc(C(C)(C)C)c1O)c1cc(C(C)(C)C)cc(C(C)(C)C)c1O,–,-2.24%
CC(=O)CC(=O)Nc1ccc(S(=O)(=O)O)cc1,–,-15.9%
COc1cc(O)c(C(=O)c2ccccc2)cc1S(=O)(=O)O,inactive,–

SMILES,Potency,"activity change, negative = cytotoxicity"
COc1ccc2c(c1)c(CC(=O)O)c(C)n2C(=O)c1ccc(Cl)cc1,inactive,–
CCC1(C)NC(=O)NC1=O (stereo not given),–,13.1%
CCCCCCCCCCCCCCC[C@H](O)[C@@H](N)CO,–,-2.95% [at 42.5 µM]
NC(=O)/N=N/C(N)=O,inactive,–
CC(Oc1c(Cl)cccc1Cl)C1=NCCN1 (stereo not given),–,-8.77% [at 42.5 µM]
CC(=O)CC(=O)OC(C)(C)C,–,-0.123%
COc1ccc(CCC(=O)c2c(O)cc(O[C@@H]3O[C@H](CO)[C@@H](O)[C@H](O)[C@H]3O[C@@H]3O[C@@H](C)[C@H](O)[C@@H](O)[C@H]3O)cc2O)cc1O,–,-10.6%
CCCCN,–,5.28% [at 42.5 µM]
CC(=O)NCCO,–,1.44%
C=CC(=C)CCCC(C)(C)OC(C)=O,–,-2.1%
Cn1c([N+](=O)[O-])cnc1COC(N)=O,inactive,–
COc1cc(C(C)C)ccc1C,–,-11.5% [at 18.9 µM]
O=C(O)c1cccc(-c2noc(-c3ccccc3F)n2)c1,21.1 µM (active),–
COc1ccc([N+](=O)[O-])cc1N,inactive,–
O=Cc1ccc(Cl)c(Cl)c1,–,-10.6%
COc1ccc(C2C(=O)c3ccccc3C2=O)cc1,–,-0.746% [at 42.5 µM]
C[C@@H]1C[C@H]2[C@@H]3C[C@H](F)C4=CC(=O)C=C[C@]4(C)[C@@]3(F)[C@@H](O)C[C@]2(C)[C@@]1(O)C(=O)CO,–,13.5% [at 42.5 µM]
CNS(=O)(=O)Cc1ccc2[nH]cc(CCN(C)C)c2c1,–,4.29% [at 42.5 µM]
O=C(O)CCCc1ccccc1,–,-12.1% [at 42.5 µM]
CC(O)COc1ccccc1 (stereo not given),inactive,–
